A short description of test [1]: ATG_TGFb_CIS: Attagene CIS-FACTORIAL HepG2 Assay for human Transforming Growth Factor (TGF) (AID 2282967; active means hit-call score of the fitted dose curve at least 0.9, where 1 is the maximum; inactive means score below 0.9). The note with it: HepG2 Attagene CIS TGFb reporter, mRNA transcription; actives raise or lower the signal. In outline: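 Multiplexed cis-reporter HepG2 system, 24 h treatment; mRNA induction read by fluorescence after RT-PCR and CE; DMSO negative control, bidirectional curve fitting.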

Test [2] can be described thus: ATG_VDRE_CIS: Attagene CIS-FACTORIAL HepG2 Assay for human Vitamin D Receptor Element (VDRE) (AID 2282968; active means hit-call score of the fitted dose curve at least 0.9, where 1 is the maximum; inactive means score below 0.9). The note with it: HepG2 VDRE cis-reporter transcription, actives raise or lower the signal. In short, it runs like this: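 Transiently transfected HepG2 cells carrying cis-regulated reporter transcription units were exposed for 24 h. Reporter mRNA was measured by RT-PCR with fluorescent labelling and capillary electrophoresis, and fitted in both directions against DMSO.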

For test [3], the target named is Estrogen receptor (Homo sapiens) (UniProt P03372). The test is described as follows: ATG_ERa_TRANS: Attagene TRANS-FACTORIAL HepG2 Assay for human Estrogen Receptor alpha (ERa) (AID 2282970). The following applies: HepG2 Attagene TRANS ERa GAL4 reporter, mRNA. In short, it runs like this:
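After 24 h of compound treatment, RNA from HepG2 cells bearing transfected GAL4-UAS reporter constructs is converted to cDNA, amplified and fluorescently labelled. Capillary electrophoresis resolves the ERa-linked reporter; DMSO serves as negative control.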

The target in test [4] is X-box-binding protein 1 (Homo sapiens) (UniProt P17861). Description: ATG_Xbp1_CIS: Attagene CIS-FACTORIAL HepG2 Assay for human X-box Binding Protein 1 (XBP1) (AID 2282972; active means hit-call score of the fitted dose curve at least 0.9, where 1 is the maximum; inactive means score below 0.9). The following applies: HepG2 XBP1 cis-element reporter, Attagene multiplex; actives raise or lower the signal. In short, it runs like this: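 HepG2 cells transiently transfected with multiple cis-element reporter units report endogenous TF activity; 24 h exposure, then reporter mRNA measured by RT-PCR, 6-FAM labelling, HpaI digestion and capillary electrophoresis. Bidirectional fitting versus DMSO.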

Test [5] can be described thus: ATG_GAL4_TRANS: Attagene TRANS-FACTORIAL HepG2 Assay for GAL4 (Internal Marker) (AID 2282976). The note with it: HepG2 Attagene TRANS GAL4 internal marker reporter. In short, it runs like this: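 RT-PCR/capillary electrophoresis readout of reporter mRNA. HepG2, transient MRTU transfection (GAL4-UAS reporters), 24 h compound exposure. Background-control endpoint, positive direction vs DMSO baseline.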

In test [6] the target is Steroid hormone receptor ERR1 (Homo sapiens) (UniProt P11474). Description: ATG_ERRa_TRANS: Attagene TRANS-FACTORIAL HepG2 Assay for human Estrogen-Related Receptor alpha (ERRa) (AID 2282971). The note with it: HepG2 Attagene TRANS reporter, ERRa transactivation. In outline: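 Transfected HepG2, 24 h dosing, ERRa-Gal4 chimera driving GAL4-UAS reporter. Readout: reporter mRNA via RT-PCR plus capillary electrophoresis (fluorescence). Positive direction vs DMSO control.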

The nature of test [7]: ATG_M_19_TRANS: Attagene TRANS-FACTORIAL HepG2 Assay for M19 Transcription Factor (Internal Marker) (AID 2282974). The following applies: HepG2 Attagene TRANS-FACTORIAL M19 internal marker reporter. In short, it runs like this:
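Measured here: internal-marker reporter transcript from HepG2 cells transfected with MRTUs, harvested at 24 h. cDNA PCR products were 6-FAM labelled by primer extension, cut with HpaI for 2 h at 37 C, and resolved by CE.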

The target in test [8] is Glucocorticoid receptor (Homo sapiens) (UniProt P04150). The test is described as follows: ATG_GR_TRANS: Attagene TRANS-FACTORIAL HepG2 Assay for human Glucocorticoid Receptor (GR) (AID 2282978).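 Further: activators score as hits since higher reporter transcript over DMSO is fitted.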 The note with it: HepG2 Attagene TRANS GR reporter, mRNA transcription. In outline:
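Measurement of GAL4-UAS-driven reporter mRNA in human HepG2 liver cells 24 h post-dosing, using RT-PCR with fluorescent labelling and capillary electrophoresis; the transfected constructs report exogenous NR-GAL4 chimera activity, fitted upward against DMSO.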

For test [9], the target named is Nuclear receptor subfamily 1 group I member 3 (Homo sapiens) (UniProt Q14994). The test is described as follows: ATG_CAR_TRANS: Attagene TRANS-FACTORIAL HepG2 Assay for human Constitutive Androstane Receptor (CAR) (AID 2282969).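 Further: activators raise reporter mRNA above DMSO so AC50 marks induction.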 The note with it: HepG2 Attagene TRANS-FACTORIAL CAR reporter. In outline: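 HepG2 cells transiently transfected with GAL4-UAS reporter units; TRANS format reads activity of exogenous chimeric NR-Gal4 protein. After 24 h dosing, reporter mRNA quantified by RT-PCR, 6-FAM labelling and capillary electrophoresis; gain of signal fitted against DMSO.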

The target in test [10] is Estrogen-related receptor gamma (Homo sapiens) (UniProt P62508). Description: ATG_ERRg_TRANS: Attagene TRANS-FACTORIAL HepG2 Assay for human Estrogen-Related Receptor gamma (ERRg) (AID 2282977).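 Further: hits increase reporter signal over DMSO so potencies reflect activators.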 The following applies: HepG2 Attagene TRANS reporter, ERRg transactivation. In outline: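 HepG2 cells transiently transfected with multiplexed GAL4-UAS reporter units driven by chimeric NR-Gal4 proteins; 24 h exposure. Reporter mRNA quantified by RT-PCR, fluorescent labelling, HpaI digestion and capillary electrophoresis; gain of signal vs DMSO.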

By AC50 is commonly meant the concentration giving half of the maximal activity seen.

Records with an inconclusive call do not appear. Active and inactive are the calls of the source. How the source made its calls, unless noted: active means hit-call score of the fitted dose curve at least 0.9, where 1 is the maximum; inconclusive means response in the unintended direction; inactive means score below 0.9.

Steroid hormone receptor ERR1 (Homo sapiens), sequence (P11474 whole entry, looked up, the tested form may be a part): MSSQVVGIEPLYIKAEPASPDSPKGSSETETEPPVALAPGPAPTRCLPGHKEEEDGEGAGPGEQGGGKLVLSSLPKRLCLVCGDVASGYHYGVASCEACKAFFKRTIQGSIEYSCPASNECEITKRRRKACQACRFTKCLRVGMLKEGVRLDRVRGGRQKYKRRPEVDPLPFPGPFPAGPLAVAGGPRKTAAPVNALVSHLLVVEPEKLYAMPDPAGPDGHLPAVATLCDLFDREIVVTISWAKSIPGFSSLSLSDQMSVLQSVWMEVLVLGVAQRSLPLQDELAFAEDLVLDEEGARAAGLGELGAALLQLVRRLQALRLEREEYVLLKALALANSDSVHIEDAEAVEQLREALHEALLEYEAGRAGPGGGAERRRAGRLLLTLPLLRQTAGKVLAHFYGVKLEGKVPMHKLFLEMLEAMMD
Nuclear receptor subfamily 1 group I member 3 (Homo sapiens), sequence (Q14994 whole entry, looked up, the tested form may be a part): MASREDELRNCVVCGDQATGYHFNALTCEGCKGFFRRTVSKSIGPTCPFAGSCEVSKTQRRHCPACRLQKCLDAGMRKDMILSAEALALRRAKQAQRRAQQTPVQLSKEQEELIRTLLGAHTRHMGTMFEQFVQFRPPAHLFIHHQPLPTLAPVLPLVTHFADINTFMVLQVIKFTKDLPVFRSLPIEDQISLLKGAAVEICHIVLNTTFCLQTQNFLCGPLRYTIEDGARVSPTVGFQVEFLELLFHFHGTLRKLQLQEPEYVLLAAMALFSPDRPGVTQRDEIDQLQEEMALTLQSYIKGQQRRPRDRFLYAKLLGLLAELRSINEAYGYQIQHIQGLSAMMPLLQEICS
Estrogen receptor (Homo sapiens), sequence (P03372 whole entry, looked up, the tested form may be a part): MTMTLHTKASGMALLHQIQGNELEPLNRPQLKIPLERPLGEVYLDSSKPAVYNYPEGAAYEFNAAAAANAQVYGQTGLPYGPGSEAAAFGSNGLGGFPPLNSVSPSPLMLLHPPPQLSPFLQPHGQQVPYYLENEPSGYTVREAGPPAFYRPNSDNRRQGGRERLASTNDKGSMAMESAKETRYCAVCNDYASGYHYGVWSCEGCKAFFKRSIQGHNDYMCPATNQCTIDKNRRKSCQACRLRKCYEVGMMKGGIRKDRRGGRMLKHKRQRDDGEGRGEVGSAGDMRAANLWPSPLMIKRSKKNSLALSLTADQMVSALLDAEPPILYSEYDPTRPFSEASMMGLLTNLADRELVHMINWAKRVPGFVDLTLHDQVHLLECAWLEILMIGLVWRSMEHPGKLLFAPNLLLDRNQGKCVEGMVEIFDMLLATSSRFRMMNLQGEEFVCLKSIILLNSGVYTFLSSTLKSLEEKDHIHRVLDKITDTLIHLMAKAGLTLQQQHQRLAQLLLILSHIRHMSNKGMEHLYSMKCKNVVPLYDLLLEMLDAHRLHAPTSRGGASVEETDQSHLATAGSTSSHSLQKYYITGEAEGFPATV
Estrogen-related receptor gamma (Homo sapiens), sequence (P62508 whole entry, looked up, the tested form may be a part): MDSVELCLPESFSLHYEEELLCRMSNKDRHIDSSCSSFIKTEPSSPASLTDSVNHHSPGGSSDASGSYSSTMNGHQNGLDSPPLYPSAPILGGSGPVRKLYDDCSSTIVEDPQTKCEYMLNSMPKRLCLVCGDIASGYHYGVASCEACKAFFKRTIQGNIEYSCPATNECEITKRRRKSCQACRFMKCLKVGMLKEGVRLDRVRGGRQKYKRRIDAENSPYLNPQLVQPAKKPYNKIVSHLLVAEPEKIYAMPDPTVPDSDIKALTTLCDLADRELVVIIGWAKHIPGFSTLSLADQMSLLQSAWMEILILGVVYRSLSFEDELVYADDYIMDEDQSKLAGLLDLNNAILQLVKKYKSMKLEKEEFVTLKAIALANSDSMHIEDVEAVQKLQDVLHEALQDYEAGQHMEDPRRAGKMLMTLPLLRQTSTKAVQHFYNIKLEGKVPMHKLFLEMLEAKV
X-box-binding protein 1 (Homo sapiens), sequence (P17861 whole entry, looked up): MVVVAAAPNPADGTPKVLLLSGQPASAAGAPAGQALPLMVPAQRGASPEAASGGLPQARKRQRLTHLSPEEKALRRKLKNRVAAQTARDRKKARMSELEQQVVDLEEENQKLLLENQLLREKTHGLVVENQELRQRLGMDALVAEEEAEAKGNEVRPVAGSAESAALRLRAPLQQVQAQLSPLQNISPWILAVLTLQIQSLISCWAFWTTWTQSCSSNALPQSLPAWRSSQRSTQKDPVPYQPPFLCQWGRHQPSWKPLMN
Glucocorticoid receptor (Homo sapiens), sequence (P04150 whole entry, looked up, the tested form may be a part): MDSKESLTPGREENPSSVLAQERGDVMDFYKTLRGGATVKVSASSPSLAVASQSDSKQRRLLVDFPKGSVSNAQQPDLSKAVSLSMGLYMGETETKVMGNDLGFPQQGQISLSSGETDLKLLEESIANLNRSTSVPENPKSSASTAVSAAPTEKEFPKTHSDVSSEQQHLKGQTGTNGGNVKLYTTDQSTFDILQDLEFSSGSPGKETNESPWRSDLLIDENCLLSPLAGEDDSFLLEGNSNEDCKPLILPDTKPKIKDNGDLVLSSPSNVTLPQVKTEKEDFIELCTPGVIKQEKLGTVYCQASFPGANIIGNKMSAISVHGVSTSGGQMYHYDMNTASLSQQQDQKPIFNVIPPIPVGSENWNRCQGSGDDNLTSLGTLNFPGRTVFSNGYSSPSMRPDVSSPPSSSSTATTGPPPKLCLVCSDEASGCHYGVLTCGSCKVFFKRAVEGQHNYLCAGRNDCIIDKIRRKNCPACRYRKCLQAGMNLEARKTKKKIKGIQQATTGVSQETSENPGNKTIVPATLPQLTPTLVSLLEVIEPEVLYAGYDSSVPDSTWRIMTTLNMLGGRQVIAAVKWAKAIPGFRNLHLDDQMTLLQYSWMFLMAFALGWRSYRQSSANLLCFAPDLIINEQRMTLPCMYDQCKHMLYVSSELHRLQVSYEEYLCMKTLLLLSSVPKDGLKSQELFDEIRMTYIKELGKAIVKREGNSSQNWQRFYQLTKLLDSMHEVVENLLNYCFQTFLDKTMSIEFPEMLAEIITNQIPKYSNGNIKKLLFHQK

Turning to `Nc1c(Cl)cc(Cl)cc1[N+](=O)[O-]`, the compound was called inactive in [1], in [2], in [3], in test [4] and in test [5].

For `COCCOCCOCCO`, the result in [1], in test [2], in test [6], in test [4], in [7] and in test [5] was inactive. Besides, the call in [8] was inactive.

Turning to `CCN(CCC#N)c1ccc(N=Nc2ccc([N+](=O)[O-])cc2)cc1`, the call in [1], in [2], in [9], in test [4], in [5] and in test [10] was inactive.

For the compound `O=C(O)CCCCCCCCCCCC(=O)O`, the outcome in [1], in test [2], in [6], in [4] and in test [7] was inactive.

Turning to `CCCC1O[C@@H]2C[C@H]3[C@@H]4CCC5=CC(=O)C=C[C@]5(C)[C@H]4[C@@H](O)C[C@]3(C)[C@]2(C(=O)CO)O1` (stereo partly drawn), in test [1], the concentration at half-maximal activity (AC50) was 9.41 µM (active). Further, the compound was classed as inactive in [2], in [6] and in [4].

On to `CC(=O)c1c(C)c([N+](=O)[O-])c(C(C)(C)C)c([N+](=O)[O-])c1C`, for which the AC50 in test [1] was 100 µM (active); in [2], 4.01 µM (active). The call in test [9], in [4] and in [8] was inactive.

For `CCCN(CCC)S(=O)(=O)c1ccc(C(=O)O)cc1`, the compound was classed as inactive in test [1], in [2], in test [6], in test [4], in test [7] and in [10]. Moreover, in [8], the compound was classed as inactive.

Take `Cc1cc(S(=O)(=O)O)ccc1N=Nc1c(O)ccc2ccccc12`: in test [1], the AC50 was 4.96 µM (active). For the same compound, the compound was called inactive in [2], in [6], in test [4], in [7], in test [5] and in [10].

As to `C=CCCC(=O)/C=C/C1C(C)=CCCC1(C)C` (stereo not drawn), the compound was called inactive in test [1], in test [9], in [4] and in [8]. In test [2], the AC50 was 2.44 µM (active).

On to `CC(C)(C)CC(C)(C)c1ccc(OCCOCC[N+](C)(C)Cc2ccccc2)cc1`, for which the compound was classed as inactive in [1], in test [2], in test [3], in test [6], in test [4] and in test [7]. The result in test [5], in test [10] and in test [8] was inactive.

`O=c1[nH]c(=O)c2cn[nH]c2[nH]1`: the compound was called inactive in test [1], in [2], in test [6], in [4], in [7] and in test [5]. For the same compound, the call in test [10] and in test [8] was inactive.

In the case of `O=C(O)CCCCCCCCC(=O)O`, the compound was called inactive in test [1], in test [2], in test [9], in test [4] and in test [5].

Consider `c1ccc(CN(Cc2ccccc2)Cc2ccccc2)cc1`, for which the call in test [1], in test [2], in test [9], in [4] and in test [8] was inactive.

On to `CC=Cc1ccc(OCC)c(O)c1`, for which the call in test [1], in [2], in [9], in test [4] and in test [8] was inactive.

Consider `Clc1cc(Cl)c(-c2c(Cl)c(Cl)cc(Cl)c2Cl)cc1Cl`, for which the compound was called inactive in test [1], in [2], in [6], in test [4], in test [7] and in [8].

Turning to `CCCCC(CC)(CO)CO`, the compound was called inactive in test [1], in [2], in [9], in test [7] and in [5].

Take `CCC1CCCCC1`: the outcome in test [1], in test [2], in [6], in test [4] and in test [7] was inactive.

As for `c1ccc(Oc2ccccc2)cc1`, the result in [1], in [2], in test [9], in test [7] and in test [8] was inactive.

For the compound `CC1CC(O)CC(C)(C)C1` (stereo not drawn), the result in test [1], in test [2], in test [6], in test [4], in test [7] and in test [5] was inactive.

Consider `Brc1ccc(Br)c(Br)c1`, for which the outcome in test [1], in test [2], in [3], in [4] and in [7] was inactive.

For the compound `C=CC(=C)CCCC(C)(C)OC(C)=O`, the result in test [1], in [2], in test [6], in test [4], in test [7] and in [8] was inactive.

Take `O=C(Nc1ccc2c(c1)Cc1ccccc1-2)C(F)(F)F`: the call in test [1], in test [9], in [4], in test [5] and in test [8] was inactive. In addition, the AC50 in test [2] was 30.5 µM (active).

With `COC(=O)C=C(C)CCC=C(C)C`, the outcome in test [1], in test [3], in [6], in test [4] and in test [10] was inactive. In [2], the AC50 is 10.5 µM (active).

`BrCc1cccc(Oc2ccccc2)c1`: the compound was classed as inactive in [1], in test [2], in test [9], in test [7], in test [5] and in test [10]. Also, the compound was called inactive in test [8].

On to `CCCCCCCCCCCC(=O)OC[C@@H](O)[C@H]1OC[C@H](O)[C@H]1O`, for which the call in [1], in test [2], in test [6], in test [4], in [7] and in test [5] was inactive. The outcome in test [10] and in [8] was inactive.

Take `ClC(c1ccccc1)(c1ccccc1)c1ccccc1`: the compound was classed as inactive in [1], in [9], in [5] and in test [8]. For the same compound, the AC50 in test [2] was 5.98 µM (active).

Take `CCCCN(CCCC)C(=O)N(CCCC)CCCC`: the AC50 in [1] is 59.6 µM (active); in [2] it was 7.92 µM (active). The call in test [9], in test [4], in test [5] and in test [8] was inactive.

In the case of `CC(C)(CO)[C@@H](O)C(=O)NCCC(=O)O`, in [3], the call was inactive.

As to `COC(=O)c1ccc(C)cc1C1=NC(C)(C(C)C)C(=O)N1` (stereo not drawn) (tested in a mixture with another compound), the outcome in [1], in test [4], in [7] and in test [10] was inactive.

For the compound `CCO/C=C1\N=C(c2ccccc2)OC1=O`, the compound was called inactive in [1], in [4], in [7] and in test [8].

As for `Nc1ccc(NCCO)c([N+](=O)[O-])c1`, the call in test [1], in test [6], in test [4], in test [5], in test [10] and in [8] was inactive.

Consider `CC(=O)CC(=O)Nc1ccc(C)cc1C`, for which the compound was called inactive in test [1], in test [4], in [7] and in [5].
